Consider 18 compounds from PubChem BioAssay.

Unmarked numbers belong to inactive results. The rule behind the calls is not given here.

This assay deals with Pantothenate synthetase (Mycobacterium tuberculosis (strain ATCC 25618 / H37Rv)) (UniProt P9WIL5). The assay can be described thus: Coupled enzyme confirmation of inhibitors against recombinant Mtb PanC (AID 375).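 Note: 0% = full reaction with vehicle and 100% = no enzyme background.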 To be noted: coupled enzyme assay; at 10 µM, hits give high values.
Sequence of Pantothenate synthetase (Mycobacterium tuberculosis (strain ATCC 25618 / H37Rv)) (P9WIL5 whole entry, looked up): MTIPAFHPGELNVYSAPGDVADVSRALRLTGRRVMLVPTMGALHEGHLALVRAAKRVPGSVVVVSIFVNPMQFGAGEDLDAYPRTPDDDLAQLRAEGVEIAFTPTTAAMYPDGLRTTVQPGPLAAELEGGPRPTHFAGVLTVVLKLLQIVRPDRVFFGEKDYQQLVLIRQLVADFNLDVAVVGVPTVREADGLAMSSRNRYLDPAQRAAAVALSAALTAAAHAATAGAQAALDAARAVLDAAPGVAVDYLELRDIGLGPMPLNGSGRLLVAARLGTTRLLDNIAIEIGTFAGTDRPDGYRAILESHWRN
With `Nn1c(Cc2ccccc2F)nnc1SCC(=O)N1CC(=O)Nc2ccccc21`, the inhibition (as a rule, the drop in the measured response relative to a control, in per cent) is 0%.
For `COCCNC(=O)c1cc(-c2cccs2)on1` the value was 0%; for `O=C1CCCC(O)=C1C=Nc1ccc2c(c1)oc1ccccc12`, 3%; for `Cc1ccc(S(=O)(=O)N(C)Cc2cc3ccccc3[nH]c2=O)cc1`, 0%.
Take `CCCNC(=O)NS(=O)(=O)c1ccc(Cl)cc1`: the inhibition is 5%.
For `Cc1nn(CC(O)Cn2c3c(c4ccccc42)CCN(C)C3=O)c(C)c1Br` (stereo not drawn) the value was 7%.
With `COCCn1c(-c2ccco2)nc2nc3ccccc3nc21` the figure was 5%.
As to `COc1cccc(S(=O)(=O)Nc2ccc(C(=O)N3CCN(C(=O)c4ccco4)CC3)cc2)c1`, the inhibition is 0%.
`CC(=O)c1ccc(NC(=O)c2cc(CC(C)C)on2)cc1`: the inhibition was 0%.
With `O=C(CCn1c(=O)sc2ccccc21)Nc1cccnc1`, the inhibition was 6%.
For `Cc1c(C)c2cc(Cl)c(O)c(CN3CCCCC3)c2oc1=O` the value was 1%; for `O=C(O)CC1CCCC(c2ccccc2)C1=O` (stereo not drawn), 5%; for `COc1cc(OC)cc(C(=O)NCc2n[nH]c(=S)n2-c2ccccc2OC)c1`, 0%.
As for `COC(=O)c1cn(C(=O)OC)c2ccccc12`, the inhibition was 7%.
For `CC(C)Cn1c(=O)c(C(=O)NCc2ccccn2)c(O)c2ccccc21` the value was 0%; for `c1ccc(OCc2nc3ccccc3[nH]2)cc1`, 0%.
For `Cc1ccc(N2CC(C)Cn3c2nc2c3c(=O)n(CC(=O)OCc3ccccc3)c(=O)n2C)cc1C` (stereo not drawn) the value was 0%; for `CC(C)CNc1oc(-c2ccc(F)cc2)nc1C#N`, 2%.
